In PubChem BioAssay AID1159580 (chemical genetic matrix, 2015):
Several values for one entry are separate records, joined by “and”; a condition that tells them apart may be missing. Equal values may be shown once. The whole screen tested about 5,500 compounds, of which about 2,000 (36%) were called active. Roughly 18% stayed inconclusive and do not appear here. The list shows a part of the results. Unmarked numbers belong to inactive results. No stated cut-off is given here; in the data, active means normalized growth mostly below about 0.91 (no sharp cut-off); inconclusive means no clear call, values can overlap the other calls; inactive means mostly above about 0.92.

Test: chemical genetic growth profiling, strain panel (AID 1159580);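 further: tested at 20 µM; growth read once vehicle control cultures reached saturation at 30 °C; 1 = growth at the plate median or of vehicle wells; lower values mean less growth of the strain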
Settings: growth OD
[1] = S. cerevisiae deletion strains, locus YAL013W, strain DEP1, active compounds read low
[2] = S. cerevisiae deletion strains, locus YDR150W, strain NUM1, active compounds read low
[3] = S. cerevisiae deletion strains, locus YGR229C, strain SMI1, active compounds read low
[4] = S. cerevisiae deletion strains, locus YNL153C, strain GIM3, active compounds read low
[5] = S. cerevisiae deletion strains, locus YNL322C, strain KRE1, active compounds read low
[6] = S. cerevisiae deletion strains, locus YBR229C, strain ROT2, active compounds read low
[7] = S. cerevisiae deletion strains, locus YDL101C, strain DUN1, active compounds read low
[8] = S. cerevisiae deletion strains, locus YEL061C, strain CIN8, active compounds read low
[9] = S. cerevisiae deletion strains, locus YGR078C, strain PAC10, active compounds read low
[10] = S. cerevisiae deletion strains, locus YHR030C, strain SLT2, active compounds read low
[11] = S. cerevisiae deletion strains, locus YHR087W, strain rtc3, active compounds read low
[12] = S. cerevisiae deletion strains, locus YJR043C, strain POL32, active compounds read low
[13] = S. cerevisiae deletion strains, locus YJR075W, strain HOC1, active compounds read low
[14] = S. cerevisiae deletion strains, locus YLR039C, strain RIC1, active compounds read low
[15] = S. cerevisiae deletion strains, locus YLR058C, strain SHM2 (second series), active compounds read low
[16] = S. cerevisiae deletion strains, locus YLR085C, strain ARP6, active compounds read low
[17] = S. cerevisiae deletion strains, locus YLR262C, strain YPT6, active compounds read low
[18] = S. cerevisiae deletion strains, locus YML094W, strain GIM5, active compounds read low
[19] = S. cerevisiae deletion strains, locus YMR219W, strain ESC1, active compounds read low
[20] = S. cerevisiae deletion strains, locus YNL298W, strain CLA4 (second series), active compounds read low
[21] = S. cerevisiae deletion strains, locus YNR030W, strain Alg12, active compounds read low
[22] = S. cerevisiae deletion strains, locus YPL055C, strain LGE1, active compounds read low
[23] = S. cerevisiae deletion strains, locus YPL241C, strain CIN2, active compounds read low
[24] = S. cerevisiae deletion strains, locus YPR135W, strain CTF4, active compounds read low
[25] = S. cerevisiae deletion strains, locus YDL134C, strain PPH21, active compounds read low
[26] = S. cerevisiae deletion strains, locus YMR263W, strain SAP30, active compounds read low
[27] = S. cerevisiae deletion strains, locus YOL006C, strain TOP1, active compounds read low
[28] = S. cerevisiae strains, strain wild type, active compounds read low
[29] = S. cerevisiae deletion strains, locus YJL187C, strain SWE1, active compounds read low

CCS(=O)(=O)Nc1cccc(C(=C2CCCCC2)c2cnc[nH]2)c1
normalized growth [1]: 0.982
normalized growth (S. cerevisiae deletion strains, locus YAL040C, strain CLN3, active compounds read low): 1
normalized growth [2]: 1.02
normalized growth (S. cerevisiae deletion strains, locus YDR363W, strain ESC2, active compounds read low): 0.974
normalized growth (S. cerevisiae deletion strains, locus YER002W, strain NOP16, active compounds read low): 1.04
normalized growth [3]: 1
normalized growth [4]: 1.03
normalized growth (S. cerevisiae deletion strains, locus YNL175C, strain NOP13, active compounds read low): 1
normalized growth (S. cerevisiae deletion strains, locus YNL197C, strain WHI3, active compounds read low): 1
normalized growth (S. cerevisiae deletion strains, locus YNL224C, strain SQS1, active compounds read low): 1.01
normalized growth [5]: 0.994
normalized growth (S. cerevisiae deletion strains, locus YOR083W, strain WHI5 (second series), active compounds read low): 1.02

O=S(=O)(Nc1ccc(Oc2ccc(Cl)cc2)cc1)c1ccccc1
normalized growth [1]: 0.219 (active)
normalized growth [6]: 0.923 (active)
normalized growth (S. cerevisiae deletion strains, locus YCL061C, strain MRC1, active compounds read low): 0.851 (active)
normalized growth [7]: 0.911
normalized growth [2]: 0.518 (active)
normalized growth [8]: 0.51 (active)
normalized growth (S. cerevisiae deletion strains, locus YGR052W, strain FMP48, active compounds read low): 0.122 (active)
normalized growth [9]: 0.901 (active)
normalized growth [10]: 0.114 (active) and 0.113 (active)
normalized growth (S. cerevisiae deletion strains, locus YHR079C, strain IRE1, active compounds read low): 0.199 (active)
normalized growth (S. cerevisiae deletion strains, locus YHR082C, strain KSP1, active compounds read low): 0.137 (active)
normalized growth [11]: 0.866 (active)
normalized growth (S. cerevisiae deletion strains, locus YJL095W, strain BCK1, active compounds read low): 0.108 (active)
normalized growth [12]: 0.843 (active)
normalized growth (S. cerevisiae deletion strains, locus YJR066W, strain TOR1, active compounds read low): 0.206 (active)
normalized growth [13]: 0.899
normalized growth (S. cerevisiae deletion strains, locus YKL203C, strain TOR2, active compounds read low): 0.274 (active)
normalized growth [14]: 0.293 (active)
normalized growth [15]: 0.998
normalized growth [16]: 0.247 (active)
normalized growth (S. cerevisiae deletion strains, locus YLR113W, strain HOG1, active compounds read low): 0.166 (active)
normalized growth [17]: 0.117 (active)
normalized growth [18]: 0.483 (active)
normalized growth [19]: 0.925 (active)
normalized growth [4]: 0.879 (active)
normalized growth (S. cerevisiae deletion strains, locus YNL183C, strain NPR1, active compounds read low): 0.154 (active)
normalized growth (S. cerevisiae deletion strains, locus YNL207W, strain RIO2, active compounds read low): 0.248 (active)
normalized growth [20]: 0.321 (active)
normalized growth [5]: 1.04
normalized growth [21]: 0.191 (active)
normalized growth (S. cerevisiae deletion strains, locus YOR119C, strain RIO1, active compounds read low): 0.226 (active)
normalized growth (S. cerevisiae deletion strains, locus YOR231W, strain MKK1, active compounds read low): 0.159 (active)
normalized growth [22]: 0.106 (active)
normalized growth [23]: 0.341 (active)
normalized growth (S. cerevisiae deletion strains, locus YPL256C, strain CLN2, active compounds read low): 0.239 (active)
normalized growth [24]: 0.309 (active)

Cc1cc(NS(=O)(=O)c2ccc(NS(=O)(=O)c3cc(C)c(Cl)cc3C)cc2)no1
normalized growth [1]: 0.991
normalized growth [6]: 0.994
normalized growth [7]: 1
normalized growth [25]: 0.968
normalized growth [2]: 1.07
normalized growth [8]: 0.984
normalized growth [9]: 1.01
normalized growth [10]: 1.08
normalized growth [11]: 0.982
normalized growth [12]: 1.04
normalized growth [13]: 1.01
normalized growth [14]: 1
normalized growth [15]: 0.979
normalized growth [16]: 0.947
normalized growth [17]: 1.09
normalized growth [18]: 0.971
normalized growth [19]: 0.99
normalized growth [26]: 1.02
normalized growth (S. cerevisiae deletion strains, locus YNL128W, strain TEP1, active compounds read low): 0.981
normalized growth [4]: 1.01
normalized growth [20]: 0.979
normalized growth [5]: 0.99
normalized growth [21]: 1.01
normalized growth [27]: 0.985
normalized growth [22]: 1.04
normalized growth [23]: 0.985
normalized growth [24]: 1.09
normalized growth [28]: 0.974

Cc1ccc(S(=O)(=O)Nc2ccc(C)c([N+](=O)[O-])c2)cc1
normalized growth [1]: 0.995
normalized growth [6]: 0.988
normalized growth [7]: 0.95
normalized growth [25]: 0.994
normalized growth [2]: 0.958
normalized growth [8]: 1.03
normalized growth [9]: 0.986
normalized growth [3]: 1
normalized growth [10]: 0.989
normalized growth [11]: 1.02
normalized growth [29]: 1.01
normalized growth [12]: 0.976
normalized growth [13]: 0.971
normalized growth (S. cerevisiae deletion strains, locus YKL190W, strain CNB1, active compounds read low): 0.988
normalized growth [14]: 1.02
normalized growth [15]: 1
normalized growth [16]: 0.991
normalized growth [17]: 1.01
normalized growth [18]: 1.01
normalized growth [19]: 0.993
normalized growth [26]: 0.999
normalized growth [4]: 0.979
normalized growth [20]: 0.963
normalized growth [5]: 0.983
normalized growth [21]: 0.961
normalized growth [27]: 1.02
normalized growth [22]: 1.01
normalized growth [23]: 0.952
normalized growth [24]: 0.898
normalized growth [28]: 0.981

Cc1cc(NS(=O)(=O)c2ccc(NS(=O)(=O)c3ccc(Cl)cc3)cc2)no1
normalized growth [1]: 1.03
normalized growth [6]: 1.02
normalized growth [7]: 1
normalized growth [2]: 0.956
normalized growth [8]: 1.01
normalized growth [9]: 1
normalized growth [3]: 1.01
normalized growth [10]: 1.07
normalized growth [11]: 0.999
normalized growth [29]: 1.01
normalized growth [12]: 1.04
normalized growth [13]: 1.02
normalized growth [14]: 1.02
normalized growth [15]: 1
normalized growth [16]: 0.983
normalized growth [17]: 1.07
normalized growth [18]: 0.988
normalized growth [19]: 1.01
normalized growth [26]: 0.956
normalized growth [4]: 1.02
normalized growth [20]: 1.03
normalized growth [5]: 1.01
normalized growth [21]: 1.02
normalized growth [27]: 1.06
normalized growth [22]: 0.902
normalized growth [23]: 0.995
normalized growth [24]: 1.08

O=c1c2cc(NS(=O)(=O)c3ccc(Cl)cc3)ccc2oc2ncccc12
normalized growth [1]: 0.979
normalized growth [6]: 1.02
normalized growth [7]: 0.988
normalized growth [25]: 1
normalized growth [2]: 0.961
normalized growth [8]: 1.04
normalized growth [9]: 0.979
normalized growth [10]: 0.998
normalized growth [11]: 1.06
normalized growth [12]: 0.976
normalized growth [13]: 1.03
normalized growth [14]: 1.03
normalized growth [15]: 1.02
normalized growth [16]: 1.04
normalized growth [17]: 1.07
normalized growth [18]: 1.08
normalized growth [19]: 1.02
normalized growth [26]: 0.991
normalized growth [4]: 0.993
normalized growth [20]: 0.997
normalized growth [5]: 0.994
normalized growth [21]: 1.02
normalized growth [22]: 1.04
normalized growth [23]: 1.01
normalized growth [24]: 0.984
